High-throughput results: PubChem BioAssay, several laboratories
Hits are enriched below; roughly 9.6% of the tested compounds scored in any of these assays.
PTEN del growth = suppresses growth of cells with PTEN deletion | HCT116 PTEN-null viability, CellTiter-Glo, 60 h; stronger effect = lower value | viability, % at 10 µM | 1.2% of 140,000 active;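 active = viability at or below a set limit, 4 SD under the median of all tested compounds, cut at about 3.7% in these data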;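 also: PTEN knockout HCT116 line with beta catenin targeted HCT116 as companion control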
Autophagy mod = modulators of autophagy | MEF GFP-LC3 puncta imaging; test concentration mostly 10 µM | calls only at 10 µM (by protocol) | 0.98% of 190,000 active;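 active = percentage of spot-positive cells more than 3 SD above its plate mean, without a fluorescence outlier flag or 80% toxicity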;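 also: spot-positive cell cutoff set from DMSO-treated cells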
Insulin prom up = MIN6 insulin promoter up-regulation; z-score at 5 µM; AID 1625; MIN6 insulin promoter-GFP reporter, high-content imaging; stronger effect = higher value; 0.3% of 190,000 active;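 active = z-score above 3 at 5 µM with at least 500 cells counted in the well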
INS promoter inh = TRM-6 insulin promoter activity inhibition; TRM-6 cells (human fetal islet line), insulin promoter-eGFP reporter, imaging; reporter expression induced with tamoxifen; inhibition, % at 2 µM; 0.9% of 130,000 active; AID 1273;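 active = inhibition above the mean plus 3 SD, with well images judged a real hit on visual review, cut at about 60% in these data, passing the limit was not always enough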
L major viab = reduces viability of Leishmania major promastigotes; 9% of 200,000 active; AID 1063; resazurin fluorescence viability; inhibition, % at 10 µM; in the data active = inhibition above about 50%;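 also: promastigotes grown with compound for 44 hours at 28 °C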
HCT116 bCat-KO = beta-catenin-lacking colon tumor cell growth suppression; HCT116 beta-catenin knockout viability, CellTiter-Glo, 60 h; stronger effect = lower value; viability, % at 10 µM; AID 818; 1.5% of 140,000 active;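 active = viability at or under a set limit, the compound median less 4 SD, cut at about 6% in these data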;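 also: 0% = Hyamine 1622 control at 20 µM and 100% = untreated cell control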
Numbers without * were called inactive.

COc1ccc(-n2nc([N+](=O)[O-])c(=NCCc3cccc(C)c3)n2O)cc1 was read as Autophagy mod inactive, Insulin prom up -0.29, INS promoter inh 27 and L major viab 81*.
Screening Cc1cc(C)c(O)c(-c2cc(C(=O)Nc3ccc(S(=O)(=O)N4CCOCC4)cc3)[nH]n2)c1 returned PTEN del growth 1.2*, Autophagy mod inactive, Insulin prom up -2.2, L major viab 90* and HCT116 bCat-KO 2.3*.
Screening COC(=O)CNC(=O)c1cc(-c2ccncc2)nc2c(C)c(Cl)ccc12 returned Autophagy mod inactive, Insulin prom up 1.4 and L major viab 13.
`O=C(CC(c1ccccc1)c1ccccc1O)NCc1ccco1` (centres undefined) gave PTEN del growth 93, Autophagy mod inactive, Insulin prom up -0.33, INS promoter inh 8, L major viab -2 and HCT116 bCat-KO 93.
N#C/C(=N/O)c1nc(-c2ccc(F)cc2)cs1 was read as PTEN del growth 100, Autophagy mod inactive, Insulin prom up -0.03, INS promoter inh -67, L major viab -7 and HCT116 bCat-KO 94.
Screening NCCCC[C@H]1CNC(=S)N1CCCCC1CCCCC1 returned Autophagy mod inactive, Insulin prom up -2.1 and L major viab 9.
CN(/N=C/c1cccnc1)c1cnn(-c2ccc(F)c(Cl)c2)c(=O)c1Cl was read as PTEN del growth 55, Autophagy mod inactive, Insulin prom up 0.09, INS promoter inh 3, L major viab 68* and HCT116 bCat-KO 46.
CCCCOc1ncnc2c1[nH]c1ccc(C)cc12 was read as Insulin prom up -0.88.
Screening CS(=O)(=O)N1CCc2cc(S(=O)(=O)N3CCN(Cc4ccc5c(c4)OCO5)CC3)ccc21 returned PTEN del growth 74, Autophagy mod inactive, Insulin prom up 0.03, INS promoter inh 38, L major viab 89* and HCT116 bCat-KO 82.
c1ccc2c(c1)oc1c(Nc3ccc(CN4CCOCC4)cc3)ncnc12 was read as PTEN del growth 22, Autophagy mod inactive, Insulin prom up -1.2, INS promoter inh 6, L major viab 89* and HCT116 bCat-KO 23.
For CCNc1nc(SCCOc2ccc(Cl)cc2Cl)nc(N(C)C)n1 the results were Autophagy mod inactive, Insulin prom up -1.7, INS promoter inh -41 and L major viab 56*.
`COC/C=C/C1=CC2=CC(=O)C(C)(OC(=O)c3cnc4ccccc4n3)C(=O)C2=CN1CCCOC(C)C` (centres undefined) gave Insulin prom up -0.29.
`COCCNC(=O)c1ccccc1NC(=O)CN(c1ccc2c(c1)OCO2)S(C)(=O)=O` gave PTEN del growth 92, Autophagy mod inactive, Insulin prom up -1.3, L major viab -2 and HCT116 bCat-KO 96.
`COc1ccc(C(=O)N/N=C/c2cn[nH]c2-c2ccc(OC)cc2OC)cc1` gave PTEN del growth 90, Autophagy mod inactive, Insulin prom up 0.1, INS promoter inh 66*, L major viab -7 and HCT116 bCat-KO 87.
Screening COc1ccc(NC(=O)Nc2ccc(OC)c(OC)c2)c([N+](=O)[O-])c1 returned PTEN del growth 89, Autophagy mod inactive, Insulin prom up -0.21, INS promoter inh 16, L major viab 0 and HCT116 bCat-KO 90.
For CC(=O)OC(COC1C[C@@H]2CC[C@@]1(C)C2(C)C)C[N+]1(C)CCCCC1 (some centres undefined) the results were Insulin prom up -0.11.
Screening COc1ccc(N(C(=O)c2ccccc2C)S(=O)(=O)c2cccs2)cc1 returned PTEN del growth 14, Autophagy mod inactive, Insulin prom up 0.05, INS promoter inh -74, L major viab 94* and HCT116 bCat-KO 13.
Screening CCOC(=O)C(C(=O)OCC)C(Nc1ccc(Br)cc1)c1ccccc1 (centres undefined) returned PTEN del growth 1.5*, Autophagy mod inactive, Insulin prom up -0.18, INS promoter inh 36, L major viab 11 and HCT116 bCat-KO 1.5*.
OCCC1CN(C2CCN(c3ccccc3)CC2)CCN1Cc1ccc(F)c(F)c1 (centres undefined) was read as Autophagy mod inactive and L major viab 93*.
Screening CC(NC(=S)NCCCN1CCOCC1)C12CC3CC(CC(C3)C1)C2 (centres undefined) returned Autophagy mod inactive, Insulin prom up -0.07, INS promoter inh 47 and L major viab 86*.
`O=C(NC(=S)NNC(=O)c1ccccc1O)c1ccco1` gave PTEN del growth 16, Autophagy mod inactive, Insulin prom up 0.8, L major viab -1 and HCT116 bCat-KO 16.
CC(C)Sc1nc2ccccc2n1CC(=O)NCc1ccc2c(c1)OCO2 was read as PTEN del growth 81, Autophagy mod inactive, Insulin prom up 0.08, INS promoter inh 91*, L major viab 5 and HCT116 bCat-KO 94.
CC(=O)c1c(C)n(-c2ccccc2)c2ccc(OCC(O)CN3CCOCC3)cc12 (centres undefined) was read as PTEN del growth 100, Autophagy mod inactive, Insulin prom up -1.2, INS promoter inh 18, L major viab 6 and HCT116 bCat-KO 100.
Screening CCOC(=O)CSc1nc2cc(C(=O)N3CCC(C(N)=O)CC3)ccc2c(=O)n1C1CCCCC1 returned Autophagy mod inactive, Insulin prom up 0.1, INS promoter inh 14 and L major viab 2.
Screening COc1ccc2cc3cc(C(=O)NCCN4CCc5ccccc5C4)oc3nc2c1 returned PTEN del growth 54, Autophagy mod inactive, INS promoter inh 3, L major viab 99* and HCT116 bCat-KO 45.
Screening O=C1c2ccccc2NC(c2ccc(-c3cccc([N+](=O)[O-])c3)o2)N1O (centres undefined) returned PTEN del growth 10, Autophagy mod inactive, Insulin prom up -0.3, INS promoter inh 38, L major viab 82* and HCT116 bCat-KO 12.
Screening COc1cc(CN2CCC(C(=O)N3CCC(C)CC3)CC2)cc(Br)c1O returned PTEN del growth 106, Insulin prom up -0.39, L major viab 82* and HCT116 bCat-KO 76.
CSC(=CC(=O)c1ccccc1)SC was read as PTEN del growth 93, Autophagy mod inactive, INS promoter inh 30, L major viab 85* and HCT116 bCat-KO 101.
Screening Fc1ccc(C2CCCN2Cc2nc(-c3cnccn3)no2)cc1 (centres undefined) returned Autophagy mod inactive, Insulin prom up 0.08 and L major viab -8.
